In all, about 5,500 compounds went through this assay and about 2,000 (36%) were called active. Not shown: some 18% with an inconclusive outcome. Rule as the data show it: active = normalized growth mostly below about 0.91 (no sharp cut-off); inconclusive = no clear call, values can overlap the other calls; inactive = mostly above about 0.92. Some of the results follow.
Test: chemical genetic growth profiling, strain panel (AID 1159580);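 also: tested at 20 µM; growth read once vehicle control cultures reached saturation at 30 °C; 1 = growth at the plate median or of vehicle wells; lower values mean less growth of the strain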
Details: growth OD

Measured: normalized growth

Cc1cc2c3c(c1)c(O)cc(=O)n3CCC2
active: S. cerevisiae deletion strains, locus YHR030C, strain SLT2, hits give low values 0.518 | S. cerevisiae deletion strains, locus YLR039C, strain RIC1, hits give low values 0.544 | S. cerevisiae deletion strains, locus YLR262C, strain YPT6, hits give low values 0.549
inactive: S. cerevisiae deletion strains, locus YAL013W, strain DEP1, hits give low values 0.967 | S. cerevisiae deletion strains, locus YBR229C, strain ROT2, hits give low values 0.989 | S. cerevisiae deletion strains, locus YDL101C, strain DUN1, hits give low values 0.981 | S. cerevisiae deletion strains, locus YDL134C, strain PPH21, hits give low values 0.968 | S. cerevisiae deletion strains, locus YDR150W, strain NUM1, hits give low values 1 | S. cerevisiae deletion strains, locus YEL061C, strain CIN8, hits give low values 1.01 | S. cerevisiae deletion strains, locus YGR078C, strain PAC10, hits give low values 0.991 | S. cerevisiae deletion strains, locus YGR229C, strain SMI1, hits give low values 0.974 | S. cerevisiae deletion strains, locus YHR087W, strain rtc3, hits give low values 0.991 | S. cerevisiae deletion strains, locus YJL187C, strain SWE1, hits give low values 0.984 | S. cerevisiae deletion strains, locus YJR043C, strain POL32, hits give low values 0.984 | S. cerevisiae deletion strains, locus YJR075W, strain HOC1, hits give low values 1 | S. cerevisiae deletion strains, locus YKL190W, strain CNB1, hits give low values 0.988 | S. cerevisiae deletion strains, locus YLR058C, strain SHM2 (second series), hits give low values 0.995 | S. cerevisiae deletion strains, locus YLR085C, strain ARP6, hits give low values 0.968 | S. cerevisiae deletion strains, locus YML094W, strain GIM5, hits give low values 1.02 | S. cerevisiae deletion strains, locus YMR219W, strain ESC1, hits give low values 0.969 | S. cerevisiae deletion strains, locus YMR263W, strain SAP30, hits give low values 0.968 | S. cerevisiae deletion strains, locus YNL128W, strain TEP1, hits give low values 0.989 | S. cerevisiae deletion strains, locus YNL153C, strain GIM3, hits give low values 0.971 | S. cerevisiae deletion strains, locus YNL298W, strain CLA4 (second series), hits give low values 1.01 | S. cerevisiae deletion strains, locus YNL322C, strain KRE1, hits give low values 0.993 | S. cerevisiae deletion strains, locus YNR030W, strain Alg12, hits give low values 0.989 | S. cerevisiae deletion strains, locus YOL006C, strain TOP1, hits give low values 1.03 | S. cerevisiae deletion strains, locus YPL055C, strain LGE1, hits give low values 0.88 | S. cerevisiae deletion strains, locus YPL241C, strain CIN2, hits give low values 0.96 | S. cerevisiae deletion strains, locus YPR135W, strain CTF4, hits give low values 0.918 | S. cerevisiae strains, strain wild type, hits give low values 0.967

Source: PubChem BioAssay AID1159580 (chemical genetic matrix, 2015)
